Experimental data published in PubChem BioAssay (Tox21).
A number with no mark means an inactive call. Inconclusive results are not listed. Entries that show only a call come without a potency. The source made the active and inactive calls. Unless noted, calls come from the whole dose curve.

Key:
[1] = Nuclear factor erythroid 2-related factor 2/antioxidant responsive element (Nrf2/ARE) small molecule agonists: qHTS cell viability counter screen in human keratinocytes (AID 1919968; active = well fitted curve in the direction sought with a large enough effect in the repeat runs; an effect the other way counts as inactive or inconclusive; note: nearly all actives have a fitted effect of over 55% in size; note: potency is the fitted concentration of half-maximal effect)
Outline: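 Stably transfected HaCaT (KeratinoSens), 1,500/well. Test agents in DMSO were applied for 23 h, 37 C/5% CO2. CellTiter-Fluor was incubated 1 h before the fluorescence read.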

[2] = Nuclear factor erythroid 2-related factor 2/antioxidant responsive element (Nrf2/ARE) small molecule agonists: luciferase reporter gene qHTS assay in human keratinocytes (AID 1919969); note: nearly all actives have a fitted effect of over 35% in size; note: potency is the fitted concentration of half-maximal effect
[3] = molecular target: Gonadotropin-releasing hormone receptor (Homo sapiens) (UniProt P30968); assay: Human gonadotropin-releasing hormone receptor (GnRHR) small molecule agonists, calcium flux assay in GnRHR-HEK293 cells (AID 1920063); note: nearly all actives have a fitted effect of over 35% in size; note: potency is the fitted concentration of half-maximal effect
Outline: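 Stable human GnRHR HEK293 line. 18 h plating, then calcium dye for 1 h at 37 C. Agonist-mode compound addition from DMSO stocks; fluorescence monitored 3 min.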

[4] = molecular target: KiSS-1 receptor (Homo sapiens) (UniProt Q969F8); assay: Human kisspeptin (KISS1R) small molecule agonists, calcium flux assay in KISS1R-HEK293 cells (AID 1920064; active = well fitted curve in the direction sought with a large enough effect in the repeat runs; an effect the other way counts as inactive or inconclusive; note: potency is the fitted concentration of half-maximal effect)
Outline: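 After overnight (18 h) culture at 37 C/5% CO2, human KISS1R-HEK293 cells received calcium dye for 1 h, then test compound; emission at 540 nm (excitation 480 nm) was tracked for 3 min.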

[5] = p53 small molecule agonists, cell-based qHTS assay with human liver microsomes (AID 1963577)
Outline: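 p53RE-bla cells, 4,000/well, compound added after 5 h, with human liver microsomes 0.5 mg/mL and NADPH 0.5 mg/mL final; 16 h at 37 C, then LiveBLAzer 2 h RT, fluorescence.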

[6] = p53 small molecule agonists, cell-based qHTS assay with human liver microsomes: qHTS cell viability counter screen (AID 1963579); note: nearly all actives have a fitted effect of over 45% in size; note: potency is the fitted concentration of half-maximal effect
Outline: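 p53RE-bla cells, 4,000/well, dosed 5 hours after plating, with human liver microsomes (0.5 mg/mL final) plus NADPH (0.5 mg/mL final), 16 hours at 37 C. Viability read as CellTiter-Glo luminescence after 30 min at room temperature.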

[7] = p53 small molecule agonists, cell-based qHTS assay with rat liver microsomes: qHTS cell viability counter screen (AID 1963580); note: nearly all actives have a fitted effect of over 45% in size; note: potency is the fitted concentration of half-maximal effect
Outline: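 Cytotoxicity counter screen: intracellular ATP measured by CellTiter-Glo luminescence in the same wells as the beta-lactamase reporter read, on HCT-116 p53RE-bla cells exposed 16 h at 37 C to compounds with rat liver microsomes and NADPH, each 0.5 mg/mL final.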

[8] = p53 small molecule agonists, cell-based qHTS assay: qHTS cell viability counter screen (AID 1963581); note: nearly all actives have a fitted effect of over 45% in size
Outline: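 qHTS counter screen: 16 h compound exposure at 37 C of p53RE-bla HCT-116 cells (4,000 per well, seeded 5 h prior), cell viability by ATP luminescence.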

[9] = molecular target: 5-hydroxytryptamine receptor 2A (Homo sapiens) (UniProt P28223); assay: 5-hydroxytryptamine receptor 2A (HTR2A) small molecule antagonists, cell-based qHTS assay (AID 1963586); note: nearly all actives have a fitted effect of over 45% in size; note: potency is the fitted concentration of half-maximal effect
Outline: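 CHO cells stably expressing human HTR2A were plated for 18 h at 37 C, then loaded with calcium dye for 1 h. Compounds were preincubated 5 min at room temperature before DOI (4 nM solution) was added. Kinetic fluorescence was read for 3 min.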

[10] = molecular target: Muscarinic acetylcholine receptor M1 (Homo sapiens) (UniProt P11229); assay: Cholinergic receptor muscarinic 1 (CHRM1) small molecule antagonists, cell-based qHTS assay (AID 1963588); note: nearly all actives have a fitted effect of over 40% in size; note: potency is the fitted concentration of half-maximal effect
Outline: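 Compounds were tested at 15 concentrations in three independent runs. Dye-loaded CHRM1-CHO cells were exposed 5 min at room temperature before stimulation by acetylcholine added at 50nM. Intracellular calcium was read kinetically on FDSS for 3 min.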

[11] = molecular target: Muscarinic acetylcholine receptor M1 (Homo sapiens) (UniProt P11229); assay: Cholinergic receptor muscarinic 1 (CHRM1) small molecule agonists, cell-based qHTS assay (AID 1963589); note: nearly all actives have a fitted effect of over 35% in size; note: potency is the fitted concentration of half-maximal effect
Outline: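 Kinetic fluorescence (1 s intervals) of calcium-sensitive dye in human M1 CHO cells after compound addition; cells pre-incubated 18 h at 37 C/5% CO2 and dye-loaded 1 h.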

[12] = molecular target: Beta-2 adrenergic receptor (Homo sapiens) (UniProt P07550); assay: Adrenergic beta2 receptor (ADRB2) small molecule antagonists, cell-based qHTS assay (AID 1963592); note: nearly all actives have a fitted effect of over 50% in size; note: potency is the fitted concentration of half-maximal effect
Outline: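 Assay format: CHO-ADRB2 cells, 18-20hr seeding at 37C/5% CO2, then compound plus 1nM isoproterenol agonist mix for 0.5hr RT. Homogeneous time-resolved fluorescence cAMP detection after 1hr, expressed as 665/615 nm ratio.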

[13] = molecular target: D(2) dopamine receptor (Homo sapiens) (UniProt P14416); assay: Dopamine D2 receptor (DRD2) small molecule agonists, cell-based qHTS assay (AID 1963594); note: nearly all actives have a fitted effect of over 35% in size
Outline: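 HEK293 cells stably expressing human DRD2, pre-treated with PDE inhibitor Ro20-1724 (0.1 mM final) and compound 10 min at room temperature, then stimulated with NKH477 (200nM […]) for 30 min. cAMP read by HTRF (665/620 nm).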

[14] = molecular target: D(2) dopamine receptor (Homo sapiens) (UniProt P14416); assay: Dopamine D2 receptor (DRD2) small molecule antagonists, cell-based qHTS assay (AID 1963595; active = well fitted inhibition curve with a large enough effect in the signal ratio in the repeat runs, with a control signal flat; the % refers to the signal ratio; note: potency is the fitted concentration of half-maximal effect)
Outline: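 In this cell-based antagonist screen, compounds act for 10 min at room temperature before a 30 min challenge with 12 nM quinpirole and 200 nM NKH477. cAMP is quantified by HTRF competition in DRD2-HEK293 cells containing 0.1 mM Ro20-1724.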

[15] = molecular target: 5-hydroxytryptamine receptor 2A (Homo sapiens) (UniProt P28223); assay: 5-hydroxytryptamine receptor 2A (HTR2A) small molecule agonists, cell-based qHTS assay (AID 1963587); note: nearly all actives have a fitted effect of over 30% in size; note: potency is the fitted concentration of half-maximal effect
Outline: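 CHO cells stably expressing human HTR2A, plated 18 h, loaded with calcium dye 1 h at 37 C. Agonist mode: compounds added and intracellular calcium fluorescence recorded kinetically for 2 min at 1 sec intervals.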

[16] = cAMP Responsive Elements (CRE) small molecule agonists, cell-based qHTS assay (AID 1963590)
Outline: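 Test agents in DMSO were incubated 3 h at 37 C/5% CO2 with CRE-bla HEK 293T cells seeded 18 h earlier; LiveBLAzer B/G FRET substrate was added and read after 2 h at room temperature.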

[17] = cAMP Responsive Elements (CRE) small molecule antagonists, cell-based qHTS assay (AID 1963591; active = well fitted inhibition curve with a large enough effect in the signal ratio in the repeat runs, not every such curve was filed as active; the % refers to the signal ratio)
Outline: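 Reporter line CRE-bla HEK 293T in dialyzed-FBS DMEM; cells preincubated 18 h, treated 3 h with compound plus NKH477 (0.25 uM final); LiveBLAzer FRET, 2 h RT.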

[18] = p53 small molecule agonists, cell-based qHTS assay with rat liver microsomes (AID 1963578)
Outline: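 p53RE-bla cells, 4,000/well, pre-incubated 5 h, then given compounds plus rat liver microsomes (0.5 mg/mL final) and NADPH (0.5 mg/mL final). Incubation 16 h at 37 C; beta-lactamase reporter read by LiveBLAzer fluorescence after 2 h at room temperature.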

[19] = molecular target: Beta-2 adrenergic receptor (Homo sapiens) (UniProt P07550); assay: Adrenergic beta2 receptor (ADRB2) small molecule agonists, cell-based qHTS assay (AID 1963593);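 note: CHO cells stably overexpressing human ADRB2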
Outline: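 CHO cells stably over-expressing ADRB2 were plated overnight at 37C, then dosed with compounds plus a stimulation mix containing 100uM IBMX and 25uM Ro-20-1724 for 0.5hr at room temperature. cAMP was measured by HTRF competition, 1hr.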

Chain of Muscarinic acetylcholine receptor M1 (Homo sapiens) (P11229 whole entry, looked up): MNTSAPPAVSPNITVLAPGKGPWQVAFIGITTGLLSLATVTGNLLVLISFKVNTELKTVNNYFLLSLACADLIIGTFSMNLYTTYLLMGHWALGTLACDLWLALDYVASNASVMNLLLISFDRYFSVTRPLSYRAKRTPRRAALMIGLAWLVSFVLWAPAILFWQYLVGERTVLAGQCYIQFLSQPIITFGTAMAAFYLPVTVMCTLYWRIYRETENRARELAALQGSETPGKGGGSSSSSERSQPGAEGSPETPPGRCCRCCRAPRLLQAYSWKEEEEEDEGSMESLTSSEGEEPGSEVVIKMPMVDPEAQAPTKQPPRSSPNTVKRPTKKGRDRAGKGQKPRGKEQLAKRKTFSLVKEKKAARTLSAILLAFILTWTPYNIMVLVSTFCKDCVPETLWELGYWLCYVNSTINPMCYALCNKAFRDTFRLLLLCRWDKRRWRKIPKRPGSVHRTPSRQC
Chain of 5-hydroxytryptamine receptor 2A (Homo sapiens) (P28223 whole entry, looked up): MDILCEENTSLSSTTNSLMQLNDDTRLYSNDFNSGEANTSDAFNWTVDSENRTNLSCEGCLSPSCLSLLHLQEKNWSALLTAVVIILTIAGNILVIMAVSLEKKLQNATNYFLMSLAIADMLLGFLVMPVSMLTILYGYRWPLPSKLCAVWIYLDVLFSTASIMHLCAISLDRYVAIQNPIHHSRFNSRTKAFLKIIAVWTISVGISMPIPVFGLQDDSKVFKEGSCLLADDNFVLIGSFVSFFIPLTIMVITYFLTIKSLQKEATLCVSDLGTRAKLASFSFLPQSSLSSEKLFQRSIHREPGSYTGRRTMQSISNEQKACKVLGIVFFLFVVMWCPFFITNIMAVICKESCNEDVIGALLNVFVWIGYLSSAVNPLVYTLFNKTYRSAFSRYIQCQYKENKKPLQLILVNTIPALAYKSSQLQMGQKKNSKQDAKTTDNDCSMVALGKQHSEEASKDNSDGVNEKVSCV
Chain of KiSS-1 receptor (Homo sapiens) (Q969F8 whole entry, looked up): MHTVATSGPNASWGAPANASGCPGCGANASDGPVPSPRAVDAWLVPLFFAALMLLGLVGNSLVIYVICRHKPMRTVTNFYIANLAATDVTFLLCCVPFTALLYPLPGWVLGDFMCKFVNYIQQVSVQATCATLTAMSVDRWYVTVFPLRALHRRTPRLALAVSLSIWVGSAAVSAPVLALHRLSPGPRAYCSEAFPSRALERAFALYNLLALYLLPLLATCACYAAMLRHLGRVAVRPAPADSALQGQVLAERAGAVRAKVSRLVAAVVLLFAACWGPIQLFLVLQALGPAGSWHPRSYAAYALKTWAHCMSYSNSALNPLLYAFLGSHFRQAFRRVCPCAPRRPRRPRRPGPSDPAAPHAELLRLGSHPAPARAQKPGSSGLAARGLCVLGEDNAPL
Chain of D(2) dopamine receptor (Homo sapiens) (P14416 whole entry, looked up): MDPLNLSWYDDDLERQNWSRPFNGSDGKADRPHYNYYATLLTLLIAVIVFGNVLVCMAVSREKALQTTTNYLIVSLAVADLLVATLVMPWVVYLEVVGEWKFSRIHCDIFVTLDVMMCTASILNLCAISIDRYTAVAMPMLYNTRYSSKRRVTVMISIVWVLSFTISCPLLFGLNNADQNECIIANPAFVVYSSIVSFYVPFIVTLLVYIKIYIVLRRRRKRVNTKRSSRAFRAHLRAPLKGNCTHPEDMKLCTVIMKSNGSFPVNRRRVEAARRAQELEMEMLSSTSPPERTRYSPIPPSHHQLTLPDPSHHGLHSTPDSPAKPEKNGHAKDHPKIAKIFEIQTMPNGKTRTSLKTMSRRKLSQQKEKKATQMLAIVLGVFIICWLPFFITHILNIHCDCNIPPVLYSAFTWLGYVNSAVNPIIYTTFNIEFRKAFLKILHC
Chain of Gonadotropin-releasing hormone receptor (Homo sapiens) (P30968 whole entry, looked up): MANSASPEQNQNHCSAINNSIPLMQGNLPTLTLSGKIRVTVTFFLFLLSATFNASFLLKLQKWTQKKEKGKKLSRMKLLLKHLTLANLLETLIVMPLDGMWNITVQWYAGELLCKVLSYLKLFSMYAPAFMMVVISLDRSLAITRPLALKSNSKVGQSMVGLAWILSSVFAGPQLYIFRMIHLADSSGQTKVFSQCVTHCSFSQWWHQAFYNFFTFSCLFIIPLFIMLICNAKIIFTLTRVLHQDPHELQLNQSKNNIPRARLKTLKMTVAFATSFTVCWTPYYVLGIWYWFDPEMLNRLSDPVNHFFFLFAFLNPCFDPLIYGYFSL
Chain of Beta-2 adrenergic receptor (Homo sapiens) (P07550 whole entry, looked up): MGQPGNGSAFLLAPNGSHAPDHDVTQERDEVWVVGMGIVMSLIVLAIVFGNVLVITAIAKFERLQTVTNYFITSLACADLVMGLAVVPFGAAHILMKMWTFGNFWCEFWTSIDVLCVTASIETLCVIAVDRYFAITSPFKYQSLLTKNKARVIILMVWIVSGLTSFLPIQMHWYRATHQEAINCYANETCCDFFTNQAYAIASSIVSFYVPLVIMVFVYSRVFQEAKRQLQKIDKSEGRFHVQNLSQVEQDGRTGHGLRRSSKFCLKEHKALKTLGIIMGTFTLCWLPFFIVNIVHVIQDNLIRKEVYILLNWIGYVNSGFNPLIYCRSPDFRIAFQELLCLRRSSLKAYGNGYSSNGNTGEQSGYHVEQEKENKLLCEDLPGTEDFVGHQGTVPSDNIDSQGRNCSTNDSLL

| SMILES | Potency [1] | Potency [2] | Potency [3] | Potency [4] | Potency [5] | Potency [6] | Potency [7] | Potency [8] | Potency [9] | Potency [10] | Potency [11] | Potency [12] | Potency [13] | Potency [14] | Potency [15] | Potency [16] | Potency [17] | Potency [18] | Potency [19] |
| --- | --- | --- | --- | --- | --- | --- | --- | --- | --- | --- | --- | --- | --- | --- | --- | --- | --- | --- | --- |
| CCCCOC(=O)[C@@H](C)Oc1ccc(Oc2ccc(C#N)cc2F)cc1 | inactive | inactive | inactive | inactive | inactive | inactive | inactive | inactive | inactive | 1.66 µM (active) | inactive | inactive | inactive | inactive |  |  |  |  |  |
| CC(C)(C)c1ccc(CCOc2ncnc3ccccc23)cc1 | inactive | inactive | inactive | inactive |  | inactive | inactive | inactive | inactive | inactive | inactive | inactive | inactive | inactive | inactive | inactive | inactive |  |  |
| CCC(C)c1cc([N+](=O)[O-])cc([N+](=O)[O-])c1OC(=O)C=C(C)C (centres undefined) | 48.6 µM (active) | 24.3 µM (active) | inactive | inactive | inactive |  | inactive | inactive | inactive | inactive | inactive | inactive |  | inactive |  |  |  | inactive |  |
| CCOC(=O)NC(O)C(Cl)(Cl)Cl (centres undefined) | inactive | inactive | inactive | inactive |  | inactive | inactive |  | inactive | inactive | inactive | inactive | inactive | inactive |  | inactive | inactive |  |  |
| C=CC(=O)[O][Sn]([CH2]CCC)([CH2]CCC)[CH2]CCC | 0.969 µM (active) | 1.37 µM (active) | 5.49 µM (active) | 19.5 µM (active) | inactive | 5.13 µM (active) | 8.14 µM (active) |  | 3.75 µM (active) |  | 11 µM (active) | 0.969 µM (active) | inactive | 2.43 µM (active) | 12.3 µM (active) |  |  | inactive |  |
| CC(C)=CCOc1c2occc2cc2ccc(=O)oc12 | inactive | inactive | inactive | inactive | inactive | inactive | inactive | inactive | inactive | inactive |  | inactive | inactive | inactive | inactive |  | inactive | inactive | inactive |
| CCCCC(CC)COC(=O)OOC(C)(C)C (centres undefined) | inactive | inactive | inactive | inactive | inactive | inactive | inactive | inactive | inactive |  | inactive | inactive | inactive | inactive | inactive | inactive | inactive |  | inactive |
| O=C(O)c1c(Cl)ccc2cc(Cl)cnc12 | inactive | inactive | inactive | inactive |  | inactive | inactive | inactive | inactive |  | inactive | inactive |  |  | inactive | inactive | inactive |  | inactive |
